In PubChem BioAssay AID620 (Sanford-Burnham Center for Chemical Genomics, 2007):
About 360 (0.41%) of roughly 87,000 compounds were called active. What follows is part of a selection rich in actives, with near analogues and random picks from the rest. Values without a mark were called inactive. Rule as the data show it: active = cytotoxicity above about 50%; inactive = the rest.

Test: cytotoxicity in HT1080 fibrosarcoma cells, cell-based, fluorescence readout (AID 620);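 also: cells exposed to compound overnight then 4 h with Alamar Blue; 0% = vehicle DMSO and 100% = killing control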
Conditions: HT1080 viability, at 10 µM, hits give high values

SMILES | cytotoxicity
Cc1cccc2cc3c(N)c(C#N)sc3nc12 | 2.6%
CCCC12CN3CC(C)(CN(C1)C3c1ccc3c(c1)OCO3)C2=O (configuration not stated) | -1.1%
CCn1c(CC(=O)Nc2ccccc2)nnc1SCC(=O)Nc1ccccc1C(=O)OC | 0.7%
Cc1ccc(C2CC(=O)Nc3cc4c(cc32)OCCO4)s1 (configuration not stated) | 7.9%
Cn1c(=N)n(CC(O)c2cccc3ccccc23)c2ccccc21 (configuration not stated) | 57.8% (active)
Cc1nc2ccc(NC(=O)c3ccc(Cl)c(NC(=O)c4cccs4)c3)cc2s1 | 3.4%
COCCOC(=O)c1[nH]c2c(c1C)C(=O)CC(c1ccc(F)cc1)C2 (configuration not stated) | -9%
CS(=O)(=O)c1nc(-c2ccccc2)cc(C(F)(F)F)n1 | 59.4% (active)
CNc1nc(-c2ccccn2)nnc1-c1ccccc1 | 10.4%
CN1CCN(C2=C(Cl)C(=O)C(c3cnc(N4CCCCC4)s3)=C(Cl)C2=O)CC1 | 37.1%
CC(C)=CCC/C(C)=C/CC(C)(C)CNCCN1CCNCC1 | 56.1% (active)
Cc1cc(C(=O)NCCN2CCN(c3cccc(Cl)c3)CC2)n(-c2ccccc2)n1 | 55.9% (active)
O=C(NCc1ccco1)C(C(=O)c1ccc(F)cc1)n1ccccc1=O (configuration not stated) | -0.6%
C=CCN=C(NC#N)SCCc1ccccc1 | -4.6%
COCCNc1nnc(SCC(=O)c2ccc3c(c2)OCO3)s1 | 1.3%
CCSc1nnc(-c2ccc(S(=O)(=O)N3CCOCC3)cc2)n1CC1CCCO1 (configuration not stated) | -1.1%
Cc1ccc2[nH]c(-c3ccccc3)cc(=O)c2c1 | 71.1% (active)
COc1ccccc1N1CCN(C(=O)C2CCN(S(=O)(=O)c3ccccc3)CC2)CC1 | -0.7%
Cc1ccccc1-c1nc(CN2CCCC(C(=O)NCc3cccnc3)C2)c(C)o1 (configuration not stated) | -7.7%
CC1=CC(C)(C)N(C(=O)c2ccccc2)c2ccc(C)cc21 | -8.8%
CCOC(=O)C1=C(N)n2c(s/c(=C/c3ccccc3)c2=O)=C(C(=O)OCC)C1c1ccccc1 (configuration not stated) | -1.6%
COc1ccc(/C=C2\CCc3ccccc3C2=O)cc1Cn1cccn1 | -6.8%
Cn1c(=O)c2c(nc(NCc3ccccc3)n2Cc2ccc(F)cc2)n(C)c1=O | -1.5%
Nc1nc(SCc2ccc(Cl)cc2)[nH]c(=O)c1-c1ccccc1 | 1.6%
Cc1nnc(SCC(=O)Nc2ccc3c(c2)OCO3)o1 | 12.7%
Cn1c(=NC(=O)CN2C(=O)C3CC=CCC3C2=O)sc2ccccc21 (configuration not stated) | -0.3%

SMILES | cytotoxicity
Cc1ccc(NC(=O)CN2CC(C)SC2=NC2CCCCC2)cc1 (configuration not stated) | 87% (active)
C[C@@H](C(=O)NCCc1c[nH]c2ccccc12)[C@@H]1C[C@@]1(C)[C@@H](NC(=O)OCc1ccccc1)c1ccccc1 | 0.9%
CCc1ccc2nc(SCC(=O)N3CC(=O)Nc4ccccc43)c(C#N)cc2c1 | -5.8%
COCCn1nnnc1CN(Cc1ccco1)Cc1cc2cc3c(cc2[nH]c1=O)OCO3 | -10.7%
COc1ccc(C(c2nnnn2C2CCCC2)N2CCN(C3CCCC3)CC2)cc1OC (configuration not stated) | -1.8%
Cc1cc(NCCO)nc(-n2nc(C)cc2C)n1 | -5.5%
O=C(OCn1ncc(Br)c(Br)c1=O)c1c(F)cccc1F | 100% (active)
CCN1CCN(C(=O)Cn2ncc3ccsc3c2=O)CC1 | -5.8%
Cc1nn(-c2ccc(F)cc2)c2sc(C(=O)N3CCCCCC3)cc12 | -14%
COc1ccc(CCN(C)C(=O)N2CCOCC2)cc1OC | -5.8%
Cc1ccc2c(c1)c1c3n2CCN(C(=O)CN2CCN(C)CC2)C3CCC1 (configuration not stated) | 12.8%
COc1ccc(C(=O)c2ccc(Cl)cc2)c2ccccc12 | -14.8%
Cc1cc(=O)oc(C)c1C(=O)N1CCN(c2ccc(F)cc2)CC1 | 5.9%
COc1cc(C2=NOC(C(=O)NCc3ccco3)C2)cc(OC)c1OC (configuration not stated) | 54.4% (active)
Cc1c(C(=O)Nc2ccc(-n3cnnn3)cc2)oc2ccccc12 | 26.2%
CCSc1nnc(NC(=O)COc2ccccc2)s1 | -5%
COC(=O)C1=C(C)NC2=C(C(=O)CC(c3cccs3)C2)C1c1ccsc1 (configuration not stated) | 16.3%
O=C(CN(C(=O)Cn1nnc(-c2cccs2)n1)c1ccc2c(c1)OCCO2)NCC1CCCO1 (configuration not stated) | -1.3%
O=C1NCCCC1C(=O)N1CCN(C(=O)C2CCCNC2=O)CC1 (configuration not stated) | -7.4%
Cc1ccccc1C(NC(N)=O)c1ccccc1 (configuration not stated) | 0.3%
Cc1cccc(N(C(=O)Nc2ccccc2)C2=NCC(C)S2)c1 (configuration not stated) | -2.6%
CC(C)Oc1ccccc1C1CC(=O)Nc2cc3c(cc21)OCO3 (configuration not stated) | 67.4% (active)
CCSc1nnnn1-c1ccccc1 | 11%
CCOC(=O)N1CCC(NC(=O)c2ccc3c(c2)sc2nc(-c4cccc(OC)c4)cn23)CC1 | 11.5%
COc1ccc(C2CC(=O)c3cnc(N4CCN(Cc5ccccc5)CC4)nc3C2)cc1 (configuration not stated) | 22.6%
Cn1cnnc1SCC(=O)Nc1ccccc1 | 5.5%

SMILES | cytotoxicity
COc1ccccc1N1CCN(C(=O)c2cc3sccc3n2C)CC1 | -5.4%
COc1ccc(CC(=O)N2CCN(C(=O)c3ccco3)CC2)cc1 | 4.7%
O=C(N1CCN(c2ccccn2)CC1)N1c2ccccc2Sc2ccccc21 | 59.7% (active)
COc1ccccc1NS(=O)(=O)c1cc(Cl)ccc1OC | 16.4%
CNC(=O)[C@@]1(C)C=C[C@@H](Cc2ccccc2)N1C(=O)OC | -1%
Cc1onc(-c2c(F)cccc2Cl)c1C(=O)OCn1nnc2ccccc2c1=O | -0.3%
CCOC(=O)c1ccccc1NC(=O)Nc1ccc(OC)c(OC)c1 | -1.4%
COc1ccc(C(=O)Nc2nc3ccccc3[nH]2)cc1OC | 0.5%
CCCCCCCCCCCCCCCC(O)C(N)CO (configuration not stated) | 58.2% (active)
COc1ccc(Br)cc1/C(C)=N/NC1=NCCN1 | -8.6%
CCC(=O)Nc1nonc1-c1nc2ccccc2n1CC(C)C | 2.9%
COc1ccc(C2CC(c3c(O)cc(C)oc3=O)=NCCS2)c(OC)c1 (configuration not stated) | 51.9% (active)
COc1ccc(NC(=O)c2ccc(-n3nc(C)cc3C)cc2)cc1OC | -17.7%
O=C(CSCCc1ccccn1)Nc1ccccn1 | 3.4%
Cc1ccccc1NS(=O)(=O)c1ccc(NC(=O)c2ccco2)cc1 | 2.4%
COc1ccc(Br)cc1CN1CCCC(C(=O)N2CCCCCC2)C1 (configuration not stated) | 1.9%
COc1ccc(C2=NOC(C(=O)NCc3cccs3)C2)cc1OC (configuration not stated) | 59.8% (active)
COC(=O)[C@@H]1C[C@@H]2CC[C@@H](O)C[C@@H]2N1Cc1ccc(-c2ccccc2)cc1 | 1.4%
CCOC(=O)CSCC(=O)Nc1ccc(S(=O)(=O)N2CCCCC2)cc1 | 6.7%
CN(C)S(=O)(=O)c1cccc(-c2nnc(-c3ccccc3)o2)c1 | -8%
Cc1cc(C(C)(C)C)nc2[nH]n(-c3ccccc3)c(=O)c12 | -2.1%
CCOC(=O)N1CCN(C(=O)CSc2nc3ccccc3c(=O)n2-c2ccccc2)CC1 | 5.2%
CNC(=S)NN(c1ccccc1)c1ccccc1 | 30.1%
CN1CCN(c2ccc(Cl)cc2NS(=O)(=O)c2ccccc2Cl)CC1 | -1.9%
COc1ccccc1-n1cnc2cc(NCc3ccccn3)ccc21 | -10%
COc1ccc(CCNS(=O)(=O)c2ccc(N3CCCC3=O)cc2)cc1 | -12.5%

SMILES | cytotoxicity
O=C(O)C1CC=CCC1C(=O)Nc1ccc(S(=O)(=O)N2CCCc3ccccc32)cc1 (configuration not stated) | -8.5%
CCOc1ccc(-c2cc(C(=O)N3CCN(c4ccccn4)CC3)c3ccccc3n2)cc1 | 52.4% (active)
O=c1cc(-c2ccccc2)c2ccccc2[nH]1 | -2.5%
Oc1c(CN2CCOCC2)cc(COCc2ccccc2)c2cccnc12 | 20.5%
Cc1ccc(SCC(=O)NCCCN2CCOCC2)cc1 | 4.3%
CCOc1ccccc1NC(=O)CN(c1ccc(C)cc1)S(=O)(=O)c1c(C)noc1C | -3.3%
O=c1[nH]c(=O)n([C@H]2C[C@H](O)[C@@H](CO)O2)cc1C(F)(F)F | 4.2%
COc1cccc2sc(Nc3nnc(-c4ccccc4Cl)o3)nc12 | -3.2%
COc1ccc(C(=O)c2ccc(OC)c3cccc(O)c23)cc1OC | -5.2%
CCOC(=O)N1CCN(C(=O)c2ccccc2-c2ccccc2)CC1 | 58.5% (active)
COC(=O)c1ccccc1NC(=O)CSc1nc(-c2ccco2)cc(C(F)(F)F)n1 | 52.3% (active)
Cc1ccc(-c2csc3ncn(/N=C/N(C)C)c(=O)c23)o1 | 1.3%
NC(=O)C(c1ccccc1)C1CCCCC1 (configuration not stated) | 5.9%
COc1ccc(OC)c(NC(=O)CN(c2ccc(C)cc2)S(=O)(=O)c2c(C)noc2C)c1 | 2.3%
COc1ccc(Nc2cc(C)nc(-n3nc(C)cc3C)n2)cc1 | 65.9% (active)
CNC(=O)CSc1nc2nc(C)cc(C)n2n1 | 16.5%
COc1ccc(NC(=O)Cn2nnc(-c3ccccc3NC(=O)c3cccs3)n2)cc1 | -14.1%
O=S(=O)(Nc1cccnc1)c1cccc(C(F)(F)F)c1 | 2.9%
CCC(=O)N1CCN(c2ccc(NC(=O)c3cc4ccccc4o3)cc2)CC1 | 1.3%
Cc1cc(C)cc(C(=O)N2CC(=O)Nc3ccccc32)c1 | 63.6% (active)
COc1ccccc1N(C(=O)c1snc(C(N)=O)c1N)C(C(=O)NC1CCCC1)c1ccco1 (configuration not stated) | -5.3%
CCOC(=O)c1nc(N)c(=O)n(-c2ccc(C)cc2)n1 | 5.9%
CCn1cc(C(=O)NCc2cccs2)c(=O)c2ccc(C)nc21 | -4%
CCCCCCN(C(=O)CCCCCN1C(=O)NC(c2ccc([N+](=O)[O-])cc2)C(C(=O)OCc2ccccc2)=C1C)C(C(=O)NCCCC)c1ccc(OCC(=O)OC)c(C(=O)OC)c1 (configuration not stated) | -7.3%
